Assay results taken from PubChem BioAssay (Tox21).
“And” between values parts separate entries of the source, which are not always exact repeats. Equal values may be shown once. Unmarked numbers belong to inactive results. Results filed as inconclusive are left out. A call without a number means that no potency is given here. The source made the active and inactive calls. Unless noted, calls come from the whole dose curve; as a rule, active = well fitted curve in the direction sought with a large enough effect in the repeat runs; inconclusive = weak or mixed curves; inactive = no such curve, though single readings can be large; an effect the other way counts as inactive or inconclusive.

Columns and labels:
[1] = biological target: Progesterone receptor (Homo sapiens) (UniProt P06401); assay: qHTS assay to identify small molecule antagonists of the progesterone receptor (PR) signaling pathway (AID 1346795; active = well fitted inhibition curve with a large enough effect in the signal ratio in the repeat runs, not every such curve was filed as active; the % refers to the signal ratio; note: potency is the fitted concentration of half-maximal effect)
Method in brief: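 Antagonist mode with agonist R5020 at 1 nM final and 16 hr incubation at 37C. Reporter was beta-lactamase driven by UAS in HEK293T (PR-UAS-bla), 2% charcoal-stripped serum; signal from LiveBLAzer FRET substrate, 2 hr at room temperature.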

[2] = qHTS assay to identify small molecule antagonists of the progesterone receptor (PR) signaling pathway - cell viability counter screen (AID 1346798); note: series mostly up to about 92 µM; nearly all actives have a fitted effect of over 50% in size
Method in brief: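 Cytotoxicity read as CellTiter-Glo luminescence (30 min, room temperature) in the same wells as the beta-lactamase readout. HEK293T PR-UAS-bla cells in charcoal-stripped 2% FBS received compound and R5020, then 16 h at 37C, 5% CO2.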

[3] = qHTS assay to identify small molecule agonists of the progesterone receptor (PR) signaling pathway - cell viability counter screen (AID 1346799; calls by dose curve; note: nearly all actives have a fitted effect of over 45% in size)
Method in brief: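 Cytotoxicity measured by CellTiter-Glo luminescence (30 min, RT) in the same wells as the PR beta-lactamase agonist read. Those HEK293T cells had 16 h compound treatment at 37 C in 2% charcoal-stripped FBS medium.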

[4] = qHTS assay to identify small molecule antagonists of the TGF-beta/Smad signaling pathway - cell viability counter screen (AID 1346824); note: nearly all actives have a fitted effect of over 50% in size
Method in brief: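 SBE-bla HEK 293T cells were plated overnight at 37 C, then given compounds in DMSO plus TGF-beta1 (added as 0.25 ng/mL solution) for 5 hr. After the bla read, CellTiter-Glo was added to the same wells and luminescence read after 30 min at room temperature.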

[5] = qHTS assay to identify small molecule agonists of the TGF-beta/Smad signaling pathway - cell viability counter screen (AID 1346829); note: top concentration of the series differs between compounds; nearly all actives have a fitted effect of over 45% in size
Method in brief: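 Here the cytotoxicity of library compounds is measured in SBE-bla HEK 293T cells treated for 5 hr, using CellTiter-Glo added to wells already read for the beta-lactamase reporter.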

[6] = qHTS assay to identify small molecule agonists of the TGF-beta/Smad signaling pathway (AID 1346859; active = well fitted activation curve with a large enough effect in the signal ratio in the repeat runs, not every such curve was filed as active; the % refers to the signal ratio; note: series mostly up to about 77 µM)
Method in brief: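 Fluorescence (ex 405 nm; em 460 and 530 nm) was read 2 h after LiveBLAzer FRET substrate at RT. The preceding compound treatment of overnight-plated SBE-bla HEK293T cells lasted 5 h at 37 C.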

[7] = biological target: Thyrotropin-releasing hormone receptor (Homo sapiens) (UniProt P34981); assay: qHTS assay to identify small molecule antagonists of the thyrotropin-releasing hormone receptor (TRHR) signaling pathway (AID 1346877; active = well fitted inhibition curve with a large enough effect in the repeat runs, not every such curve was filed as active; note: series mostly up to about 51 µM)
Method in brief: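 TRHR-expressing HEK293 cells loaded with calcium dye for 2 h at 37 C; compounds pre-incubated 5 min at room temperature before TRH challenge at 1 nM final. Intracellular calcium fluorescence read kinetically for 3 min; 15 concentrations in triplicate.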

[8] = biological target: Thyrotropin-releasing hormone receptor (Homo sapiens) (UniProt P34981); assay: qHTS assay to identify small molecule agonists of the thyrotropin-releasing hormone receptor (TRHR) signaling pathway (AID 1346891; calls by dose curve; note: potency is the fitted concentration of half-maximal effect; for activation: series mostly up to about 58 µM)
Method in brief: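 Agonist-mode intracellular calcium readout: kinetic fluorescence over 3 min at 1 s intervals after compound addition to TRHR-HEK293 cells (18 h seeded, 2 h dye-loaded at 37 C). Fifteen concentrations, triplicates.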

[9] = Human pregnane X receptor (PXR) small molecule agonists, qHTS cell viability counter screen (AID 1346977); note: nearly all actives have a fitted effect of over 50% in size; note: potency is the fitted concentration of half-maximal effect
Method in brief: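 Same-well viability read: CellTiter-Fluor added after 23 hr compound exposure, fluorescence measured 1 hr later. Cells were PXR-Luc HepG2 seeded at 2,000/well in 5% charcoal-stripped FBS medium, rested 5 hr before dosing at 37 C.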

[10] = Caspase-3/7 induction in HepG2 cells by small molecules, qHTS assay (AID 1346978); note: nearly all actives have a fitted effect of over 15% in size; note: potency is the fitted concentration of half-maximal effect
Method in brief: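 Wild-type HepG2 cells (2,000/well) were settled 5 h at 37 C, 5% CO2, then exposed to compounds in DMSO for 17 h. Caspase-3/7 activity was read by luminescence 30 min after adding Caspase-Glo 3/7 reagent at room temperature.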

[11] = Caspase-3/7 induction in CHO-K1 cells by small molecules, qHTS cell viability counter screen (AID 1346979); note: nearly all actives have a fitted effect of over 35% in size; note: potency is the fitted concentration of half-maximal effect
Method in brief: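 Cytotoxicity counter screen: CellTiter-Fluor added to compound-treated wild-type CHO-K1 cells at 16 h (37C, 5% CO2), fluorescence measured 1 h later; same wells as caspase-3/7 measurement.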

[12] = Caspase-3/7 induction in CHO-K1 cells by small molecules, qHTS assay (AID 1346980); note: nearly all actives have a fitted effect of over 15% in size; note: potency is the fitted concentration of half-maximal effect
Method in brief: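 Wild-type cells were seeded at 1,500 per well and settled 5 hr at 37 C, 5% CO2, then exposed to DMSO-dissolved compounds for 17 hr. Caspase-Glo 3/7 reagent was added, and luminescence was read after 30min at room temperature.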

[13] = Caspase-3/7 induction in HepG2 cells by small molecules, qHTS cell viability counter screen (AID 1346981); note: nearly all actives have a fitted effect of over 30% in size; note: potency is the fitted concentration of half-maximal effect
Method in brief: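 Wild-type HepG2 cells, 2,000/well, settled 5 hr at 37 C, 5% CO2 before compound addition. Viability read by CellTiter-Fluor fluorescence, reagent added after 16 hr compound exposure, then 1 hr at 37C, in the same wells as the caspase read.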

[14] = biological target: Cytochrome P450 2D6 (Homo sapiens) (UniProt P10635); assay: Cytochrome P450 Family 2 Subfamily D Member 6 (CYP2D6) small molecule antagonists: luciferase reporter qHTS assay (AID 1671196); note: nearly all actives have a fitted effect of over 50% in size; note: potency is the fitted concentration of half-maximal effect
Method in brief: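 Cell-free P450-Glo system: CYP2D6 with proluciferin substrate was pre-incubated with compound for 10 min, then reacted with NADPH regeneration for 1 h at room temperature. Luciferin product was detected after 20 min, and data were reported as relative luminescence units.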

[15] = biological target: Cytochrome P450 2C19 (Homo sapiens) (UniProt P33261); assay: Cytochrome P450 Family 2 Subfamily C Member 19 (CYP2C19) small molecule antagonists: luciferase reporter qHTS assay (AID 1671197); note: nearly all actives have a fitted effect of over 65% in size; note: potency is the fitted concentration of half-maximal effect
Method in brief: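 Light output is proportional to CYP2C19 activity: proluciferin substrate is converted to luciferin, then detected by a luciferin detection reagent that also stops the 1 h, 37C NADPH-driven reaction. Ketoconazole serves as positive control.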

[16] = biological target: Nuclear receptor subfamily 1 group I member 2 (Homo sapiens) (UniProt O75469); assay: Human pregnane X receptor (PXR) small molecule agonists, qHTS assay (AID 1346982); note: nearly all actives have a fitted effect of over 35% in size; note: potency is the fitted concentration of half-maximal effect
Method in brief: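 PXR-Luc HepG2 reporter cells (CYP3A4-driven luciferase) in 5% charcoal-stripped FBS medium, plated 5 h before compound addition, then treated 24 h at 37C. Luciferase read by ONE-Glo luminescence after 30 min at room temperature.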

[17] = biological target: Nuclear receptor subfamily 1 group I member 2 (Rattus norvegicus) (UniProt Q9R1A7); assay: Rat pregnane X receptor (rPXR) activation by small molecules, qHTS assay (AID 1346983); details: rPXR luciferase reporter cells, One-Glo luminescence, 24 h; max activation: stronger effect = higher value; note: nearly all actives have a fitted effect of over 20% in size
Method in brief: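 Cell-based rPXR luciferase reporter assay, 2,000 cells per well, rested 5hr at 37 C before compound addition in DMSO, then 24 hr at 37 C. One-Glo reagent was added and luminescence read after 30 min at room temperature.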

[18] = biological target: Nuclear receptor subfamily 1 group I member 2 (Homo sapiens) (UniProt O75469); assay: CYP3A4 induction through human pregnane X receptor (PXR) by small molecules, qHTS assay (AID 1346984); note: nearly all actives have a fitted effect of over 40% in size
Method in brief: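 DPX-2 HepG2 cells carrying a PXR response element and CYP3A4-promoter luciferase construct, treated with compounds 24 hr at 37C. Then P450-Glo CYP3A4 Luciferin-IPA substrate (3uM final) for 3 hr at 37C, One-Glo added, luminescence read.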

[19] = biological target: Progesterone receptor (Homo sapiens) (UniProt P06401); assay: qHTS assay to identify small molecule agonists of the progesterone receptor (PR) signaling pathway (AID 1346784; calls by dose curve; note: nearly all actives have a fitted effect of over 30% in size)
Method in brief: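 Agonist qHTS: compounds pinned onto 3,000 PR-UAS-bla HEK 293T cells per well in charcoal-stripped serum medium, 16hr at 37C, then beta-lactamase activity measured by LiveBLAzer FRET fluorescence after 2 hours at room temperature.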

Nuclear receptor subfamily 1 group I member 2 (Homo sapiens), sequence (O75469 whole entry, looked up): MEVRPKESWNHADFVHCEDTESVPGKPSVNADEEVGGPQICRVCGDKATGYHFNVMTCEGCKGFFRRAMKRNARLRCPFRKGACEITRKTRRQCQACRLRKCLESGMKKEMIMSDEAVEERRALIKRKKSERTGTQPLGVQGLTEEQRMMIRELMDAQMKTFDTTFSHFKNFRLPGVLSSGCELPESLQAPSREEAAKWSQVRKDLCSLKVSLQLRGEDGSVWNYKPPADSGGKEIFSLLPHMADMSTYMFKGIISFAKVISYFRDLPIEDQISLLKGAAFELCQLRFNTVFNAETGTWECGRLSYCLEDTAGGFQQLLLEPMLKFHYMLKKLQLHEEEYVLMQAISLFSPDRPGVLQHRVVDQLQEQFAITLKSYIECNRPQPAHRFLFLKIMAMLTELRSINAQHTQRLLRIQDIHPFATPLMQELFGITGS
Progesterone receptor (Homo sapiens), sequence (P06401 whole entry, looked up): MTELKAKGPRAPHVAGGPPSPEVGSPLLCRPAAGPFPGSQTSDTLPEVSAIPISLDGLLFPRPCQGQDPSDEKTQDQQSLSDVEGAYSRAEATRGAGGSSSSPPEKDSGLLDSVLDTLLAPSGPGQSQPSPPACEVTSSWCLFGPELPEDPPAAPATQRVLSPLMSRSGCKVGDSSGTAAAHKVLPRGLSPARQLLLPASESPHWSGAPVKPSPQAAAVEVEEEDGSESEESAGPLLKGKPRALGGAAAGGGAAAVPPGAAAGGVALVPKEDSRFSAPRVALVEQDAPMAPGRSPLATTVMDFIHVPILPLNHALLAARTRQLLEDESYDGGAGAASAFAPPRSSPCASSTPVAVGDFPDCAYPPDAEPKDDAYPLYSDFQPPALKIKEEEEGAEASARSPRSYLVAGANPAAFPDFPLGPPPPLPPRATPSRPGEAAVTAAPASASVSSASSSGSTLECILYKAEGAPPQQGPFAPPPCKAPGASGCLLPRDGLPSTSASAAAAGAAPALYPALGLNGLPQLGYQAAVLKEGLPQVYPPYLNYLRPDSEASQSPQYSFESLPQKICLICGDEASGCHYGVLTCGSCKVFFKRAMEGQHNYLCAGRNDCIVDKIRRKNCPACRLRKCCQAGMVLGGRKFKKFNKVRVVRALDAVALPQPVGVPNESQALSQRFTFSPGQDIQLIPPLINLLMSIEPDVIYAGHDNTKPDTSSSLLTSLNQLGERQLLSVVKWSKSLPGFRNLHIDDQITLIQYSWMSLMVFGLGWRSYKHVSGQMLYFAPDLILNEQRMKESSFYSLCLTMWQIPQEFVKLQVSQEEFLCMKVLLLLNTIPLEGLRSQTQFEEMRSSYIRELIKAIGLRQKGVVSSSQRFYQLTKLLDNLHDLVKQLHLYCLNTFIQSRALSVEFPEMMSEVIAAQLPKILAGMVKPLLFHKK
Cytochrome P450 2C19 (Homo sapiens), sequence (P33261 whole entry, looked up): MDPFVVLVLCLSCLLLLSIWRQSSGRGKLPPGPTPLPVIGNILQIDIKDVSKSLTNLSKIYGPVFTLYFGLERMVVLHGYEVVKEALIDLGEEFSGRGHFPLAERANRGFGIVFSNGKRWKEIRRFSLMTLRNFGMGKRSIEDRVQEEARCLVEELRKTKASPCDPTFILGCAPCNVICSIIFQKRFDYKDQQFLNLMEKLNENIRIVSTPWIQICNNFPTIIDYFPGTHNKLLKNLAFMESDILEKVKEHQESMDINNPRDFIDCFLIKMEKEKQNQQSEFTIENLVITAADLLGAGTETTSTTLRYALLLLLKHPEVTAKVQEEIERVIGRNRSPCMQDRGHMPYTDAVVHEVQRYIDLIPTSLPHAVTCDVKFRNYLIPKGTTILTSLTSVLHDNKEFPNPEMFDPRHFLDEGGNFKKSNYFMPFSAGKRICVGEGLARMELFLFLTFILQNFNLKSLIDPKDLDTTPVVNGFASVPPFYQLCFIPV
Cytochrome P450 2D6 (Homo sapiens), sequence (P10635 whole entry, looked up): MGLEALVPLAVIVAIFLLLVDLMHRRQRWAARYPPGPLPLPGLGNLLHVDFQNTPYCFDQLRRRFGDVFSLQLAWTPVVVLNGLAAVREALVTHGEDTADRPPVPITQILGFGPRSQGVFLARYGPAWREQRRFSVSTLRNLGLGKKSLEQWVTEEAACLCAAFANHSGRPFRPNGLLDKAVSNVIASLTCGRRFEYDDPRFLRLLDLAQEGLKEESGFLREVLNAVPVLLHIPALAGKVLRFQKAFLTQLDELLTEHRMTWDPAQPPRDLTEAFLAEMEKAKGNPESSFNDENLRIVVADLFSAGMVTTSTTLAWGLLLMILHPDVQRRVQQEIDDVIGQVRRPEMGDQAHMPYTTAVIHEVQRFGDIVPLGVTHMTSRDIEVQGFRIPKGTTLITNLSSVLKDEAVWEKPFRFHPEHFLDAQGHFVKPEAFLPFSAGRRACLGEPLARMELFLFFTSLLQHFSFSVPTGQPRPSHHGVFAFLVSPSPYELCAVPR
Thyrotropin-releasing hormone receptor (Homo sapiens), sequence (P34981 whole entry, looked up): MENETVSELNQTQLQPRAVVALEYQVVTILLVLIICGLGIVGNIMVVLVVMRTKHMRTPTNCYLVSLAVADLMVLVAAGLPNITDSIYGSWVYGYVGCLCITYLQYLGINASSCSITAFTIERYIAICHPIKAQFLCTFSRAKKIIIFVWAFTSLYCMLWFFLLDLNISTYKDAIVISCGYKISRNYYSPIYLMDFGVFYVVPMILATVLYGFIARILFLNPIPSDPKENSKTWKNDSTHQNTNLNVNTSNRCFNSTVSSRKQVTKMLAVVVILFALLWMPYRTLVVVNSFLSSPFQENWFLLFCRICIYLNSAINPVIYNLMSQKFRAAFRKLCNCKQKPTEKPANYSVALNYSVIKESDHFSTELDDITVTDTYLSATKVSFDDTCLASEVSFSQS
Nuclear receptor subfamily 1 group I member 2 (Rattus norvegicus), sequence (Q9R1A7 whole entry, looked up): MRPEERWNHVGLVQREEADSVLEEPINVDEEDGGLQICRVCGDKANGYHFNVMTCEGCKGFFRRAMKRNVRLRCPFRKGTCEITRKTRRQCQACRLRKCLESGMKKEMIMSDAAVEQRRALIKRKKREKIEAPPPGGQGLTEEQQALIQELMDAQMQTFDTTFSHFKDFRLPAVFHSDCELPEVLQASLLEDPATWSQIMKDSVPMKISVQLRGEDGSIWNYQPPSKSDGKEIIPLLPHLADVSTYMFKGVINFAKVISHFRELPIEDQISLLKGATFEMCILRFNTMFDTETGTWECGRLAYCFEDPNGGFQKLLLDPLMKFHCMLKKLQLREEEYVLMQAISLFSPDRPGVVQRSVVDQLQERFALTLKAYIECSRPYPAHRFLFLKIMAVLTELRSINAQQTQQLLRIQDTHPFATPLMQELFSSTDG

SMILES | Potency [1] | Potency [2] | Potency [3] | Potency [4] | outcome [5] | Potency [6] | outcome [7] | Potency [8] | Potency [9] | Potency [10] | Potency [11] | Potency [12] | Potency [13] | Potency [14] | Potency [15] | Potency [16] | max activation [17] [%] | Potency [18] | Potency [19]
CC(COCCO)OCCO (stereo unspecified) | inactive | inactive | inactive | inactive | inactive | inactive | inactive | inactive | inactive | inactive | inactive | inactive | inactive | 25.8 µM (active) | inactive | – | – | – | –
O=[N+]([O-])c1cccc(S(=O)(=O)O)c1 | inactive | – | – | inactive | inactive | inactive | – | – | – | inactive | inactive | inactive | inactive | 7.21 µM (active) | 32.2 µM (active) | – | – | – | –
C[Si](C)(CCCN)O[Si](C)(C)CCCN | inactive | inactive | inactive | inactive | inactive | inactive | inactive | inactive | inactive | inactive | inactive | inactive | inactive | 22.4 µM (active) | 39.9 µM (active) | inactive | – | – | –
CC1(c2ccccc2)OC(C(=O)O)=CC1=O (stereo unspecified) | inactive | inactive | inactive | – | inactive | inactive | inactive | inactive | – | inactive | inactive | inactive | inactive | – | inactive | – | -1.39 | inactive | –
CC1=CCCC(C)(C)C12CCC(C)O2 (stereo unspecified) | inactive | inactive | inactive | inactive | inactive | inactive | inactive | inactive | inactive | inactive | inactive | inactive | inactive | – | inactive | 54.5 µM (active) | – | – | –
OCCN1CCN(CCCN2c3ccccc3C=Cc3ccccc32)CC1 | inactive | inactive | – | inactive | inactive | inactive | – | – | – | inactive | inactive | inactive | – | 13.8 µM (active) | – | 6.68 µM (active) | -15.2 | – | –
CCN(CC)c1ccc2c(-c3ccccc3C(=O)O)c3ccc(=[N+](CC)CC)cc-3oc2c1 | inactive | inactive | – | inactive | inactive | – | inactive | 34.7 µM (active) | 4.86 µM (active) | inactive | 2.17 µM (active) | inactive | 5.45 µM (active) | 35.6 µM (active) | 71 µM (active) | 24.3 µM (active) | – | – | –
CCCCCCc1ccc(-c2ccc(C#N)cc2)cc1 | 21.3 µM (active) | inactive | – | inactive | inactive | – | – | – | inactive | inactive | inactive | inactive | inactive | 39.2 µM (active) | 44 µM (active) | inactive | – | – | –
C=CC(=O)OCCOCCOCCOCCOC(=O)C=C | – | – | – | – | inactive | inactive | inactive | inactive | – | 68 µM (active) | 8.68 µM (active) and 13.6 µM (active) | 9.74 µM (active) and 12.1 µM (active) | 30.8 µM (active) and 27.1 µM (active) | inactive | inactive | inactive | – | – | inactive
CC1CCC(=O)C1=O (stereo unspecified) | inactive | inactive | inactive | inactive | inactive | inactive | – | – | inactive | inactive | inactive | inactive | inactive | inactive | inactive | inactive | – | – | –
O=C1CCCCCCCCCCCC(=O)OCCO1 | inactive | – | – | inactive | inactive | inactive | inactive | inactive | inactive | inactive | inactive | inactive | inactive | – | 71 µM (active) | – | – | – | –
Cc1ccccc1S(=O)(=O)O | inactive | inactive | inactive | inactive | inactive | inactive | inactive | inactive | inactive | inactive | inactive | inactive | inactive | inactive | inactive | inactive | – | – | –
